According to PubChem BioAssay (NCATS):
Records with an inconclusive call do not appear. Active and inactive are the calls of the source. Unless noted, calls come from the whole dose curve; as a rule, active = well fitted curve in the direction sought with a large enough effect; inconclusive = small, poorly fitted or top-dose-only effect, or another doubt; inactive = no such curve, though single readings can be large; an effect the other way counts as inactive or inconclusive.

Key:
[1] = Cellular Toxicity (caspase-3) Mesangial (AID 660);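 note: combined caspase 3 and 7 activity read by Caspase-Glo luminescence; cells exposed to compound for 16 h before the caspase read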
Summary of the method: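 Caspase 3/7 activation measured by Caspase-Glo 3/7 luminescence (20 min, room temperature) following 16 h exposure of mesangial cells (1000/well); AC50 from Hill-equation fit, normalized to DMSO and 100 uM tamoxifen.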

[2] = Cellular Toxicity (caspase-3) SK-N-SH (AID 661);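 note: cells exposed to compound for 16 hours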
Summary of the method: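 Caspase 3/7 activation was read by luminogenic substrate cleavage after 16 hour treatment of SK-N-SH cells. Signal was scaled between DMSO and 10 uM staurosporine, and concentration-response data were fitted with the Hill equation for AC50.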

[3] = Cellular Toxicity (caspase-3) H-4-II-E (AID 663); settings: Potency: caspase-3 activation;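 note: cells exposed to compound for 16 hr before readout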
Summary of the method: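 Caspase 3/7 activation measured by luminescent aminoluciferin substrate cleavage after 16 hr compound treatment of H-4-II-E cells in complete medium. Increase normalized between DMSO (basal) and 100 uM tamoxifen (100%); Hill-equation AC50 from concentration-response.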

[4] = Cellular Toxicity (caspase-3) Hek293 (AID 664);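 note: cells exposed to compound for 16 h at 37 °C before readout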
Summary of the method: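 Concentration-response qHTS: caspase 3/7 activation measured by luminescent aminoluciferin substrate cleavage after 16 h compound exposure of Hek 293 cells. AC50 from Hill equation, with DMSO as basal and 100 uM tamoxifen as 100%.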

[5] = Cellular Toxicity (caspase-3) N2a (AID 665);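 note: compound exposure lasted 16 h at 37 °C before readout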
Summary of the method: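 Caspase-3/7 activation measured as luminescence from Caspase-Glo reagent (1 h, room temperature) after 16 h compound exposure of mouse N2a cells. AC50 values from Hill-equation concentration-response, scaled between DMSO and 10 uM staurosporine.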

[6] = Cellular Toxicity (caspase-3) NIH 3T3 (AID 666);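 note: caspase signal read after 16 h compound exposure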
Summary of the method: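 Caspase-Glo 3/7 luminescence reported caspase activation in 1000 NIH 3T3 cells/well after 16 h compound exposure at 37 C. DMSO set basal and 100 uM tamoxifen set 100% stimulation; concentration-response modeled with the Hill equation for AC50.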

[7] = Cellular Toxicity (caspase-3) Renal Proximal Tubule (AID 667);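 note: cells exposed to compound for 16 hours at 37 °C before detection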
Summary of the method: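 AC50 derived by standard Hill fit of concentration-response data, normalized between DMSO basal and 10 uM staurosporine as 100% stimulation. Cells: primary rat kidney proximal tubule, 16 h treatment at 37 °C.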

[8] = Cell Viability - LYMP2-001 (AID 921); note: series mostly up to about 92 µM; nearly all actives have a fitted effect of over 70% in size
Summary of the method: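 Steps: seed 2500 lymphoblastoid cells/well; 5 hr, 37 C; add compound; 24 hr, 37 C; CellTiter-Glo reagent, 30 min room temperature; read luminescence. Concentration-response modeled by Hill equation for AC50.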

[9] = MultiTox-Fluor Cytotoxicity Assay - LYMP1-001 - Dead Cells (AID 946)
Summary of the method: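 Seed 2500 LYMP1-001 cells/well, incubate 5 hr at 37 C; add compound, 16 hr at 37 C; add MultiTox-Fluor reagent, 60 min RT; read dead-cell fluorescence Ex/Em=485/520. Normalize to DMSO and 15 uM tetraoctylammonium bromide.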

[10] = MultiTox-Fluor Cytotoxicity Assay - LYMP1-001 - Live Cells (AID 947)
[11] = Cell Viability - LYMP1-002 - Assay at 16 hr (AID 948)
Summary of the method: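 Seed 2500 LYMP1-002 cells per well in complete medium and hold 5 hr at 37 C. Add compound across a concentration series and incubate 16 hr at 37 C. Add CellTiter-Glo, wait 30 min at room temperature, read luminescence.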

[12] = MultiTox-Fluor Cytotoxicity Assay - LYMP1-002 - Live Cells (AID 955);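 note: cells exposed to compound for 16 hours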
Summary of the method: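 After 16 h compound exposure at 37 C, live LYMP1-002 lymphoblastoid cells (2500/well) were quantified by cleavage of cell-permeant GF-AFC substrate, read at 405/510 nm after 60 min. Concentration-response fitted with Hill equation for AC50.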

[13] = MultiTox-Fluor Cytotoxicity Assay - LYMP1-002 - Dead Cells (AID 960); note: nearly all actives have a fitted effect of over 60% in size
Summary of the method: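 Dead-cell fluorescence (Ex/Em 485/520) after 16 h compound exposure at 37 C of LYMP1-002 lymphoblastoid cells in complete medium; AC50 by Hill equation, with data scaled between DMSO and 15 uM tetraoctylammonium bromide.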

[14] = MultiTox-Fluor Cytotoxicity Assay - LYMP1-003 - Dead Cells (AID 961); note: nearly all actives have a fitted effect of over 70% in size
Summary of the method: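 LYMP1-003 lymphoblastoid, 2500 cells/well, 5 hr settle then 16 hr cpd at 37 C; MultiTox-Fluor reagent 60 min RT; Ex/Em 485/520 dead-cell signal; norm. DMSO = 0%, 15 uM tetraoctylammonium bromide = 100%; Hill AC50.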

[15] = MultiTox-Fluor Cytotoxicity Assay - LYMP1-003 - Live Cells (AID 962);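 note: cells exposed to compound for 16 hours at 37 °C; cytotoxic hits lower the live-cell protease signal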
Summary of the method: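 Live-cell protease activity (GF-AFC substrate, 405/510 nm, 60 min at room temperature) after 16 h, 37 C compound exposure of human lymphoblastoid LYMP1-003 cells; concentration-response fitted to the Hill equation for AC50.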

[16] = Cell Viability - LYMP1-003 - Assay at 24 hr (AID 963)
Summary of the method: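 Concentration-response qHTS: ATP loss measured by CellTiter-Glo luminescence after 24 h compound exposure at 37 C. Cells were LYMP1-003 human lymphoblastoid, 2500 per well. AC50 derived via standard Hill equation modeling.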

[17] = Cell Viability - LYMP1-003 - Assay at 40 hr (AID 964); note: series mostly up to about 92 µM; nearly all actives have a fitted effect of over 60% in size
Summary of the method: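 Viability is taken as cellular ATP, read by CellTiter-Glo luminescence after 40 h of compound exposure at 37 C. Cells: human lymphoblastoid line LYMP1-003 at 2500/well; AC50 values derived by Hill-equation fitting of concentration-response data.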

[18] = Cell Viability - LYMP2-003 (AID 965);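 note: cells exposed to compounds for 24 h before reading; nearly all actives have a fitted effect of over 50% in size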
Summary of the method: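 Seed 2500 lymphoblastoid cells/well; incubate 5 hr, 37 C; add compounds; incubate 24 hr, 37 C; add CellTiter-Glo, 30 min RT; read luminescence. AC50 from Hill fit.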

[19] = Cell Viability - LYMP2-004 (AID 966); note: nearly all actives have a fitted effect of over 65% in size
Summary of the method: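 AC50 values come from Hill modelling of concentration-dependent loss of intracellular ATP, measured by CellTiter-Glo luminescence. Human LYMP2-004 lymphoblastoid cells (2500/well) were exposed to compound for 24 h at 37 C.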

[20] = qHTS assay for small molecule antagonists of the retinoid-related orphan receptor gamma (ROR-gamma) signaling pathway - cell viability counter screen (AID 720652; active = well fitted curve in the direction sought with a large enough effect in the repeat runs; an effect the other way counts as inactive or inconclusive;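 note: CHO reporter cells with doxycycline-induced ROR-gamma expression; series mostly up to about 92 µM; compound exposure lasted 16 hr before ATP read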)
Summary of the method: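 Cytotoxicity counter screen: intracellular ATP (CellTiter-Glo luminescence) measured in the doxycycline-induced CHO RORE-luciferase reporter line after 16 hr compound exposure at 37 C, 5% CO2.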

Measured: Potency

C=CC(=C)CCC=C(C)C
inactive: all assays above
